Data taken from PubChem BioAssay.

Test: calcein-AM signal in unstimulated myeloma cells – cell-based, calcein-AM fluorescence, 48 h, PK04 Diversity Set, profiling panel (AID 1166);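 further: cells grown under basal conditions without added stimulus; test concentration not given here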
Settings: RPMI8226 myeloma viability, higher = more signal

SMILES | z-score
COc1ccc(C#Cc2ccc3c(c2)[C@]2(C(=O)N3)[C@H](c3ccccc3OCCO)N3[C@H](c4ccccc4)[C@H](c4ccccc4)OC(=O)[C@H]3[C@@H]2C(=O)Nc2nc3ccccc3s2)cc1 | -2.65
COCCCNC(=O)[C@@]1(C)c2ccccc2C(=O)N(C(C)C)[C@H]1c1ccc(CO)cc1 | 0.532
COc1cc2c(cc1OC)CN(C(=O)[C@@H]1[C@H]3C(=O)O[C@H](c4ccccc4)[C@H](c4ccccc4)N3[C@H](c3ccc(O)cc3)[C@@]13C(=O)Nc1ccccc13)CC2 | -1.62
COc1cccc(-c2cccc(=O)o2)c1 | -1.87
COCCOC(=O)N1C(=O)[C@@]2(c3ccccc31)[C@H](c1ccc(O)cc1)N1[C@H](c3ccccc3)[C@H](c3ccccc3)OC(=O)[C@H]1[C@@H]2C(=O)Nc1nc2ccccc2s1 | -2.22
O=C1O[C@@H](c2ccccc2)[C@@H](c2ccccc2)N2[C@@H](c3ccccc3OCCO)[C@]3(C(=O)Nc4ccccc43)[C@@H](C(=O)Nc3nc4ccccc4s3)[C@H]12 | -4.44
CCCC[C@H]1OB(O)C[C@H]2C1=C(COC)Cn1c(=O)n(-c3ccccc3)c(=O)n12 | -0.657
C=C(COC)C(=O)CC[C@@H](OC(C)=O)c1ccc(CO)o1 | -0.355
O=C1C[C@@](C(=O)NCC(F)(F)F)(c2ccc([N+](=O)[O-])cc2)[C@@H](c2ccc(CO)cc2I)N1C1CCCCC1 | -1.65
COCCOC(=O)N1C(=O)[C@@]2(c3cc(C#CCC(C(=O)OC)C(=O)OC)ccc31)[C@H](C(=O)Nc1nc3ccccc3s1)[C@H]1C(=O)O[C@H](c3ccccc3)[C@H](c3ccccc3)N1[C@@H]2c1ccccc1OCCO | 0.199
CN1C(=O)C2C=CC(C(O)C3CC=CCC3)N(N(c3ccccc3)c3ccccc3)C2C1=O (stereo unspecified) | -0.785
N#Cc1ccc(NN2C(C(O)C(c3ccccc3)c3ccccc3)C=CC3C(=O)N(c4ccccc4)C(=O)C32)cc1 (stereo unspecified) | 0.103
O=C1N[C@@H](Cc2ccccc2)C(=O)N2[C@@H]1C[C@@H](C(=O)O)[C@H]2c1cccc(OCCO)c1 | 0.358
COC(=O)[C@@]1(Cc2ccc(F)cc2)[C@H]2c3cc(C(=O)N(C)C)n(Cc4cc(F)c(F)c(F)c4)c3C[C@H]2CN1C(=O)c1ccccc1 | -1.93
COc1ccc([Si](C)(C)[C@H]2[C@H](CC(=O)N3Cc4ccccc4C[C@H]3CO)O[C@@]3(C(=O)N(Cc4cccc(N5CCC5=O)c4)c4ccccc43)[C@@H]2C)cc1 | -3
CC1CC/C=C\[C@H]2OC34C=CCN(C(C)(C)C)C(=O)[C@H]3N(CCO)C(=O)[C@@H]4C2C(=O)O1 (stereo partly specified) | -0.197
CC(C)=CCN[C@H](CO)c1ccccc1 | -1.9
CC(C)C[C@@H]1NC(=O)[C@@H]2C[C@H](C(=O)NCc3ccc(F)cc3)[C@H](c3cccc(OCCO)c3)N2C1=O | 0.828

SMILES | z-score
COC(=O)[C@@]1(Cc2ccc(F)cc2)[C@H]2c3cc(C(=O)N4CCCC4)n(Cc4ccc(S(C)(=O)=O)cc4)c3C[C@H]2CN1C(=O)c1ccccc1 | -1.35
Cc1ccc(S[C@]2(C(=O)NCCCN(C)C)CC(=O)N(Cc3cc(C(F)(F)F)cc(C(F)(F)F)c3)[C@@H]2c2ccc(CO)cc2I)cc1 | -2
O=C1C[C@@](C(=O)NCCN2CCOCC2)(c2ccc([N+](=O)[O-])cc2)[C@@H](c2ccc(CO)cc2I)N1CC12CC3CC(CC(C3)C1)C2 | -4.39
CCCC=C(CCC)[C@@H](NC(=O)c1cccs1)c1ccc(C(F)(F)F)cc1 | -4.35
CCOC(=O)C[C@H]1[C@H](OC(=O)c2ccc(C(=O)c3ccccc3)cc2)[C@@H](NC(=O)c2ccccc2)c2cc(OCCCO)ccc2N1C(=O)c1ccc2ccccc2n1 | -0.465
COC(=O)[C@@]1(CCC(=O)OC(C)(C)C)N=C(c2ccc(OCCCO)cc2)O[C@H]1c1ccccc1N=[N+]=[N-] | -3.93
CCOC(=O)C[C@H]1[C@H](OC(=O)c2cc3ccccc3oc2=O)[C@@H](NC(=O)c2ccccc2)c2cc(OCCCO)ccc2N1C(=O)c1ccc2ccccc2n1 | -1.08
C=CCNC(=O)[C@@H]1[C@H]2C(=O)O[C@H](c3ccccc3)[C@H](c3ccccc3)N2[C@H](c2ccc(O)cc2)[C@@]12C(=O)N(C(=O)OCCOC)c1ccc(C#CCNC(N)=O)cc12 | 1.09
C=CCNC(=O)[C@H]1[C@@H]2C(=O)O[C@@H](c3ccccc3)[C@@H](c3ccccc3)N2[C@@H](c2ccccc2OCCO)[C@]12C(=O)Nc1ccc(C#CCC(C(=O)OC)C(=O)OC)cc12 | -4.63
CCOC(=O)C1=CC[C@@H](c2ccccc2)N(S(=O)(=O)c2ccc(C)cc2)[C@H]1c1ccccc1C | -0.734
O=C1O[C@H](c2ccccc2)[C@H](c2ccccc2)N2[C@H]1[C@@H](C(=O)N1CCCCCCC1)[C@]1(C(=O)Nc3ccc(C#CCCO)cc31)[C@H]2c1ccccc1OCCO | -3.71
C=C(C(=O)CC[C@@H](OC(=O)c1cccnc1)c1ccccc1OCCO)C(C)C | -1.08
O=C1C2C=CC(C(O)Cc3ccccc3)N(n3cnnc3)C2C(=O)N1Cc1ccccc1 (stereo unspecified) | -1.11
O=C1[C@@]23C=C(Br)[C@H](C[C@@H]2CCOC3)[C@@]12CO2 | -0.491
COC(=O)[C@@]1(Cc2ccc(OC)cc2)[C@H]2c3cc(C(=O)N(C)C)n(C)c3C[C@H]2CN1C(=O)c1ccccc1 | -2.47
COCCOC(=O)N1C(=O)[C@@]2(c3cc(C#CCNC(N)=O)ccc31)[C@H](C(=O)N1CCN(c3ncccn3)CC1)[C@H]1C(=O)O[C@H](c3ccccc3)[C@H](c3ccccc3)N1[C@@H]2c1ccc(OCCO)cc1 | 0.287
COCCCNC(=O)[C@@H]1c2ccccc2C(=O)N(Cc2ccccc2Cl)[C@H]1c1ccc(CO)cc1 | 1.28
C=CC[C@]1(C(=O)NCCCOC)N=C(c2ccc(OCCCO)cc2)O[C@H]1c1ccccc1CN=[N+]=[N-] | -0.134
